According to PubChem BioAssay (NCATS):
Results filed as inconclusive are left out. The source made the active and inactive calls. Unless noted, the call rests on the fitted dose curve.

Assays:
[1] = target: Cytochrome P450 3A4 (Homo sapiens) (UniProt P08684); assay: qHTS Assay for Inhibitors and Substrates of Cytochrome P450 3A4 (AID 884; active means well fitted curve in the direction sought with a large enough effect; an effect the other way counts as inactive or inconclusive; further: potency means the concentration at half of the fitted maximal effect; nearly all actives have a fitted effect of over 50% in size)
Sequence of Cytochrome P450 3A4 (Homo sapiens) (P08684 whole entry, looked up): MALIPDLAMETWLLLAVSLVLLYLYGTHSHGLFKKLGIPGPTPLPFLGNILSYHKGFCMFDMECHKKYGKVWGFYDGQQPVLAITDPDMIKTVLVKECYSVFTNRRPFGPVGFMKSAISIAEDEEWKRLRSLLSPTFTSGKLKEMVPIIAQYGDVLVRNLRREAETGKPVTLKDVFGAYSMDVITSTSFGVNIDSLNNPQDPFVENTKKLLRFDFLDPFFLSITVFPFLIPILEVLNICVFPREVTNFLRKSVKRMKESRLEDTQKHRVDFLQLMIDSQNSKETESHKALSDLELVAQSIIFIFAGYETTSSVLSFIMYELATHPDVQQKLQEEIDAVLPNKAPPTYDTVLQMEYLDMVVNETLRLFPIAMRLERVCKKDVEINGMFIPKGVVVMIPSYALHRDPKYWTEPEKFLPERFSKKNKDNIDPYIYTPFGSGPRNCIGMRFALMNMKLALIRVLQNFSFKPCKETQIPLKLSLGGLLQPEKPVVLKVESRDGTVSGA
How it was run: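 20 nM human CYP3A4 with 25 uM Luciferin-PPXE (at KM) in 200 mM KPO4, preincubated 10 min with compound; NADPH regeneration started a 60 min RT reaction. Luciferin detected by luminescence, normalized to 57 uM ketoconazole as full inhibition.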

[2] = target: Cytochrome P450 3A4 (Homo sapiens) (UniProt P08684); assay: qHTS Assay for Activators of Cytochrome P450 3A4 (AID 885; active means well fitted curve in the direction sought with a large enough effect; an effect the other way counts as inactive or inconclusive; further: nearly all actives have a fitted effect of over 65% in size)
How it was run: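 Quantitative HTS format: compounds preincubated with 20nM human CYP3A4 and Luciferin-PPXE substrate at KM, reaction started by NADPH regeneration, stopped after 60 min, luciferase luminescence read 20 min later.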

[3] = Confirmation and Secondary Assay for Modulators of Hemoglobin Beta Chain Splicing at IVS2 654 locus (AID 910; active means well fitted curve in the direction sought with a large enough effect; an effect the other way counts as inactive or inconclusive;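 further: HeLa cells stably carrying EGFP split by mutant beta-globin IVS2-654 intron; per-well total GFP intensity by laser scanning cytometry after 2-day treatment; % of control where 0% means no effect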)
How it was run: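 Readout: per-well total peak green fluorescence (488 nm ex, 500–520 nm em) from objects 5–250 µm, reflecting correct splicing of an EGFP-654 reporter. Compounds were applied for 2 days at 37 °C to overnight-plated HeLa EGFP-654 cells; controls were DMSO and 500 nM IVS2-654 PNA.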

[4] = Confirmation and Secondary Assay for Modulators of Hemoglobin Beta Chain Splicing at IVS2 705 locus (AID 930; active means well fitted curve in the direction sought with a large enough effect; an effect the other way counts as inactive or inconclusive;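 further: HeLa cells stably expressing the EGFP-705 splicing reporter; GFP fluorescence per well restored by corrected splicing of the IVS2-705 intron in EGFP; % of control where 0% means no effect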)
How it was run: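 HeLa IVS2-705 EGFP reporter cells, 500/well, compound 2 d at 37C; correct splicing yields fluorescent EGFP. Control: 500 nM antisense PNA. Read-out: total peak GFP intensity.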

[5] = qHTS Assay for Lipid Storage Modulators (AID 1519); details: Drosophila S3 cells, BODIPY lipid droplet/cell ratio, laser cytometry, cells loaded with oleic acid; on activity change, negative = inhibition: on the % scale 0 is the no-effect control and ±100 the full control effect
How it was run: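 Cells seeded at 5,000 per well were treated with compounds over a concentration series and loaded with oleic acid (400 uM, as added). Lipid droplet fluorescence (488 nm excitation, 500-530 nm channel) was read by laser-scanning cytometry and normalized to 20 uM Triacsin C.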

[6] = target: Ubiquitin carboxyl-terminal hydrolase 1 (Homo sapiens) (UniProt O94782); assay: Inhibitors of USP1/UAF1: Pilot qHTS (AID 504865; active means well fitted curve in the direction sought with a large enough effect; an effect the other way counts as inactive or inconclusive;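 further: rhodamine fluorescence freed from ubiquitin-rhodamine substrate followed over time; top concentration of the series differs between compounds; on the % scale 0 is the no-effect control and ±100 the full control effect; nearly all actives have a fitted effect of over 35% in size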)
Sequence of Ubiquitin carboxyl-terminal hydrolase 1 (Homo sapiens) (O94782 whole entry, looked up): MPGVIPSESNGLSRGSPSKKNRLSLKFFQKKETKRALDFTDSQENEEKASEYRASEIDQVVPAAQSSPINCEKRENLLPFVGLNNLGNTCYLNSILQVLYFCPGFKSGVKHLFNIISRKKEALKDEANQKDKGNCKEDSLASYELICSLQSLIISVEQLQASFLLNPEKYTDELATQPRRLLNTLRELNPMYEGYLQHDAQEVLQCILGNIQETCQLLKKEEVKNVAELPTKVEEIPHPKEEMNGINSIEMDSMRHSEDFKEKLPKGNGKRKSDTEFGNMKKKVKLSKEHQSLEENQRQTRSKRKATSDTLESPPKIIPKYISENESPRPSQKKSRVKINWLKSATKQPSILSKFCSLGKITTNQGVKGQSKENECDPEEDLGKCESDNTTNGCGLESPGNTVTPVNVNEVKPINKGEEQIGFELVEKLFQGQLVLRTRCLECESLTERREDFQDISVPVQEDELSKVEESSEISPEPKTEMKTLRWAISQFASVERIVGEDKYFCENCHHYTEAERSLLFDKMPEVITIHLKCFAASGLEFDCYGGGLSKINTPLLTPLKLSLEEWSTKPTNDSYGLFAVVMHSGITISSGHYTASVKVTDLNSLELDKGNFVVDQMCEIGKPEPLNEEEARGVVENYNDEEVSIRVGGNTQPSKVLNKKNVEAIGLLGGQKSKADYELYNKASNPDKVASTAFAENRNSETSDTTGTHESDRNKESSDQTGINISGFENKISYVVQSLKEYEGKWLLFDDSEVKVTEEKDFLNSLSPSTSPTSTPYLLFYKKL
How it was run: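 USP1/UAF1 complex (1nM) preincubated with compound 15 min at room temperature, then Ub-Rho substrate (150nM final) added. Fluorescence read kinetically at 480/540 nm, 6 reads every 60 seconds. Buffer: 50mM HEPES pH 7.8, 0.5mM EDTA, 0.1 mg/ml BSA, 1mM TCEP, 0.01% Tween-20.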

[7] = target: Cytochrome P450 1A2 (Homo sapiens) (UniProt P05177); assay: p450-cyp1a2 (AID 410);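 further: -100% = full effect of reference inhibitor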
Sequence of Cytochrome P450 1A2 (Homo sapiens) (P05177 whole entry, looked up): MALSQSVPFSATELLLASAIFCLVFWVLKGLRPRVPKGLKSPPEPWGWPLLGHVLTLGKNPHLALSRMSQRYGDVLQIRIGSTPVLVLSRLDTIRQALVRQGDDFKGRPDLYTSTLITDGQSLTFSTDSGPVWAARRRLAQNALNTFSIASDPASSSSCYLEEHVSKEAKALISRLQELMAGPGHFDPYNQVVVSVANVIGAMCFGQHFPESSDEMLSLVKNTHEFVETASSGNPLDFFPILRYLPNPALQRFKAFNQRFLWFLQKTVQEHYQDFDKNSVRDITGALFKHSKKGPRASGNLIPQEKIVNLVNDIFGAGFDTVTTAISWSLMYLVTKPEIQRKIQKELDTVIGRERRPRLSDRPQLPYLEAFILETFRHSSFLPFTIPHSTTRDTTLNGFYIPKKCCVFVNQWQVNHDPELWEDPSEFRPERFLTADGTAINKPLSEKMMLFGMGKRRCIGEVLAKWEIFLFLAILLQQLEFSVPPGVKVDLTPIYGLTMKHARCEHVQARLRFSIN
How it was run: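 Luminescent readout of luciferin formed from Luciferin-ME by human CYP1A2; data normalized against complete inhibition by 57 uM furafylline. Enzyme 20nM, substrate 100uM at Km, 100mM KPO4 buffer, 60 min reaction at room temperature.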

[8] = target: Glucocorticoid receptor (Homo sapiens) (UniProt P04150); assay: GR-GFP Redistribution (AID 450;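 active means compounds whose dose series gives a full or clear partial fitted curve of increased nuclear translocation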; further: potency means the concentration at half of the fitted maximal effect); details: U2OS GR-GFP nuclear translocation, laser cytometry, 2 h
Sequence of Glucocorticoid receptor (Homo sapiens) (P04150 whole entry, looked up, the tested form may be a part): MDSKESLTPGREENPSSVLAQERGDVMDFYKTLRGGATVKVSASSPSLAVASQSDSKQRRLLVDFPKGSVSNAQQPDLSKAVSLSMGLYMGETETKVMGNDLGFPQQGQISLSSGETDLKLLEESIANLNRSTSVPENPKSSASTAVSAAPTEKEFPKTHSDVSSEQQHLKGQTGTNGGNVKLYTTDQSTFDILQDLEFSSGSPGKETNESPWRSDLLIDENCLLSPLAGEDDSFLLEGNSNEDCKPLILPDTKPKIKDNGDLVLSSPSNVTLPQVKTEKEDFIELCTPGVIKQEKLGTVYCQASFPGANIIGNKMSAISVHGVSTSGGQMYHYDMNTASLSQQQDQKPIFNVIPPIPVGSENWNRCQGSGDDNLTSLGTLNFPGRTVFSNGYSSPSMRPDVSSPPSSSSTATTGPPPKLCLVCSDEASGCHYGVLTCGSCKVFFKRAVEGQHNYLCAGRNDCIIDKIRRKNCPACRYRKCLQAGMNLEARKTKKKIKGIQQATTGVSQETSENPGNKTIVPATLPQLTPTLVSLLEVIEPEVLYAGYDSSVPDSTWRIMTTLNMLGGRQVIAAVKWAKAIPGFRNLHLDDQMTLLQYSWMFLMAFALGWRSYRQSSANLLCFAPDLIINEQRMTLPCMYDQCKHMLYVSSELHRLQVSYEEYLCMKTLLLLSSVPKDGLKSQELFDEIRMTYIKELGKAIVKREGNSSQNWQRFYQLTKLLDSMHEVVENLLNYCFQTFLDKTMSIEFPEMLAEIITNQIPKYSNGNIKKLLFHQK

[9] = target: Glucocorticoid receptor (Homo sapiens) (UniProt P04150); assay: GR-EFC Redistribution (AID 451); details: CHO-K1 GR-EFC translocation, beta-gal luminescence, 2 h; further: potency means the concentration at half of the fitted maximal effect
How it was run: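 Translocation of GR-ED fusion to nuclear EA restores b-gal, read by luminescence after 1 h room-temperature detection. Engineered CHO-K1 biosensor cells, 1,000/well, exposed 2 h at 37 C to titrations up to 46 uM final.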

[10] = target: Mitogen-activated protein kinase 10 (Mus musculus) (UniProt Q61831); assay: JNK3 AlphaScreen Assay (AID 530; active means well fitted curve in either direction with a large enough effect, not every such curve was filed as active;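 further: kinase came from lysate of stimulated human HepG2 cells; signal reports phosphorylation of biotinylated GST-cJun 1-79 at Ser73 with 10 µM ATP; on the % scale 0 is the no-effect control and ±100 the full control effect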)
How it was run: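 Compound titrations were preincubated 15 minutes at room temperature with substrate, antibody and pre-activated JNK3-containing HepG2 lysate. Reactions were started with 10 uM ATP and stopped with EDTA-containing bead buffer for AlphaScreen detection.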

[11] = target: Cytochrome P450 2C19 (Homo sapiens) (UniProt P33261); assay: qHTS Assay for Inhibitors and Substrates of Cytochrome P450 2C19 (AID 899; active means well fitted curve in the direction sought with a large enough effect; an effect the other way counts as inactive or inconclusive; further: on the % scale 0 is the no-effect control and ±100 the full control effect; nearly all actives have a fitted effect of over 60% in size)
Sequence of Cytochrome P450 2C19 (Homo sapiens) (P33261 whole entry, looked up): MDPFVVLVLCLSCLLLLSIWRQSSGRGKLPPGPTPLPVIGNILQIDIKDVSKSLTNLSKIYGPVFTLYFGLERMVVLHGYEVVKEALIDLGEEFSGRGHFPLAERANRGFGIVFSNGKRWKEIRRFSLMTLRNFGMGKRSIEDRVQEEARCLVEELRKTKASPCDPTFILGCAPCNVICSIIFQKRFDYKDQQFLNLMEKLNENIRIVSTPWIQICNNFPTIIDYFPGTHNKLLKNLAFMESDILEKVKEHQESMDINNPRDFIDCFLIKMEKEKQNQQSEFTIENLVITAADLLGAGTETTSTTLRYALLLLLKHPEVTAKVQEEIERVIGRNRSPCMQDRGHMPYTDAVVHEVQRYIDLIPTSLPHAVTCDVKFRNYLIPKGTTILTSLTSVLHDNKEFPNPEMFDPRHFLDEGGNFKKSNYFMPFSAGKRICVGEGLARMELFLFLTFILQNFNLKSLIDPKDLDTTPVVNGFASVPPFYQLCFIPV
How it was run: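 5nM enzyme + 10uM Luciferin-H EGE (=KM), 50mM KPO4; cpd pin-transferred, 10 min 37C; NADPH regen, 60 min 37C; stopped w/ luciferin detection reagent, 20 min; luminescence. Normalized to 57uM ketoconazole (AC100).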

[12] = AP1 Signaling Pathway (AID 357; active means well fitted curve in either direction with a large enough effect, not every such curve was filed as active; further: on the % scale 0 is the no-effect control and ±100 the full control effect); details: ME-180 (cervical carcinoma) AP-1-bla reporter, EGF-induced, beta-lactamase ratio, 5 h; at 7.69 µM (top of the series) unless noted
How it was run: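 Titration-series screen for positive or negative modulators of EC50 EGF-induced signaling in ME-180 cells carrying an AP-1-driven beta-lactamase reporter. After 5 hours at 37 degrees Celsius, CCF4 460nm/530nm emission ratio gave %Activity; AC50 values derived.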

[13] = target: 3',5'-cyclic-AMP phosphodiesterase 4B (Homo sapiens) (UniProt Q07343); assay: qHTS Assay for Inhibitors of PDE-IV (AID 607; active means well fitted activation curve with a large enough effect in the main read-out, with a control signal flat, not every such curve was filed as active; further: % of control where 0% means no effect)
Sequence of 3',5'-cyclic-AMP phosphodiesterase 4B (Homo sapiens) (Q07343 whole entry, looked up): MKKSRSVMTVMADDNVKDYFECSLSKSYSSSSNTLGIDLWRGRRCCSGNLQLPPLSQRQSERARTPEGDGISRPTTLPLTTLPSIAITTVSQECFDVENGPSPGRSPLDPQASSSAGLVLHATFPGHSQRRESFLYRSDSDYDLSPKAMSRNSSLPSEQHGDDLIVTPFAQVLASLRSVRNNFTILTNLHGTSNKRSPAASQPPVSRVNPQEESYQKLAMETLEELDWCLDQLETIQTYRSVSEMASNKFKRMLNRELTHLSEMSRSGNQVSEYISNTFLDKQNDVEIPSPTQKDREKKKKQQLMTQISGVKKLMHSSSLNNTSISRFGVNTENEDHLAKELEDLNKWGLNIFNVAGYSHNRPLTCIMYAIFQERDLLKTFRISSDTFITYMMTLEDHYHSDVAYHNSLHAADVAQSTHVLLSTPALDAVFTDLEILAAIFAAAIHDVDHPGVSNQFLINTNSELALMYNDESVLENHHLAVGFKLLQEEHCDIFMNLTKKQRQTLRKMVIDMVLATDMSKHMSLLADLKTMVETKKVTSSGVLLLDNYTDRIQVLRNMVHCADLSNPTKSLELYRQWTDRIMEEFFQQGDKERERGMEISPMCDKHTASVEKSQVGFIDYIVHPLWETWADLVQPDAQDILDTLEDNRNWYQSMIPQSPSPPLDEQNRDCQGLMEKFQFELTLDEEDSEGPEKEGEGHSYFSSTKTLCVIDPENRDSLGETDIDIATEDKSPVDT
How it was run: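 Live HEK293 cells with a modified cyclic nucleotide-gated (CNG) channel report intracellular cAMP via membrane-potential dye fluorescence (ex 535/em 590 nm). Endogenous PDE-IV was targeted. Compounds were tested at up to 22.9 uM final; RO 20-1724 100 uM served as control.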

[14] = measured here: cell count channel max response
[15] = measured here: lipid channel max response

COc1ccc(-c2cc(=O)c3c(OC)c(OC)c(OC)c(OC)c3o2)cc1OC
Potency [1]: 25.1 µM (active)
Potency [2]: inactive
Potency [3]: inactive
outcome [4]: inactive
activity change, negative = inhibition ([5]; at 57.5 µM (top of the series)): -10.1% (inactive)
max response [5, 14]: -11.8%
max response [5, 15]: -19.5%
Potency [6]: inactive

C[C@@H](Oc1ccc(Oc2cnc3ccc(Cl)cc3n2)cc1)C(=O)O
activity change, negative = inhibition ([5]; at 57.5 µM (top of the series)): -0.184% (inactive)
max response [5, 14]: -7.54%
max response [5, 15]: -6.55%

CC#C[C@]1(O)CC[C@H]2C3CCC4=CC(=O)CCC4=C3[C@@H](c3ccc(N(C)C)cc3)C[C@@]21C (some centres not stated)
activity change, negative = inhibition ([5]; at 57.5 µM (top of the series)): 0.852% (inactive)
max response [5, 14]: -13.1%
max response [5, 15]: -13.3%

Nc1ncnc2c1ncn2[C@@H]1O[C@H](COP(=O)(O)OP(=O)(O)OP(=O)(O)OP(=O)(O)OC[C@@H]2O[C@H](n3cnc4c(N)ncnc43)[C@@H](O)[C@@H]2O)[C@H](O)[C@H]1O
activity change, negative = inhibition ([5]; at 57.5 µM (top of the series)): 1.69% (inactive)
max response [5, 14]: 17%
max response [5, 15]: 19.7%

CN1CCc2c(cc(O)c(O)c2Cl)C(c2cccc(Cl)c2)C1 (configuration not stated)
activity change, negative = inhibition ([5]; at 57.5 µM (top of the series)): -5.99% (inactive)
max response [5, 14]: 26.1%
max response [5, 15]: 9.27%

COc1cc2c3cc1Oc1c(OC)c(OC)cc4c1[C@@H](Cc1ccc(O)c(c1)Oc1ccc(cc1)C[C@@H]3N(C)CC2)N(C)CC4
Potency [7]: inactive
Potency [8]: > 46 µM (inactive)
Potency [9]: > 46 µM (inactive)
Potency [10]: inactive
Potency [11]: inactive
activity change, negative = inhibition ([5]; at 57.5 µM (top of the series)): 6.85% (inactive)
max response [5, 14]: 20.8%
max response [5, 15]: 29.4%

Cc1cc(/C=C\c2ccc3cc(N(C)C)ccc3[n+]2C)c(C)n1-c1ccccc1
activity change, negative = inhibition [12]: 12.4% [at 17.2 µM] (inactive)
Potency [8]: > 20.6 µM (inactive)
Potency [9]: > 20.6 µM (inactive)
Potency [13]: inactive
activity change, negative = inhibition ([5]; at 25.7 µM (top of the series)): -5.56% (inactive)
max response [5, 14]: -11.1%
max response [5, 15]: -18.2%

COC(=O)CC1C2(C)CC34OC5(C)O[C@@]6(C7/C(=C(/OC)C(C)C)C(=O)OC(c8ccoc8)[C@@]7(C)C(OC(=O)C(C)C)C(OC)[C@]6(O5)[C@@]13C)C(OC)[C@]4(OC)C2OC(C)=O (some centres not stated)
Potency [1]: 2.51 µM (active)
Potency [2]: inactive
Potency [3]: inactive
outcome [4]: inactive
activity change, negative = inhibition ([5]; at 57.5 µM (top of the series)): -17.5% (inactive)
max response [5, 14]: 1.3%
max response [5, 15]: -14.4%
